Records with an inconclusive call do not appear. Calls of active or inactive are those of the source. Calls come from the whole dose curve; as a rule, active = well fitted inhibition curve with a large enough effect; inconclusive = small, poorly fitted or top-dose-only effect; inactive = flat fitted curve, though single readings scatter.
Key:
Assay in all cases: qHTS profiling for inhibitors of Plasmodium falciparum proliferation (AID 504749); note: nearly all actives have a fitted effect of over 60% in size
Details in all cases: P. falciparum in erythrocytes, SYBR Green DNA, 72 h; series mostly up to 28.7 µM
CP256 = test system: CP256
Method in brief: (§1)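 In a 72 h erythrocytic culture (37 C, humidified, 5% CO2) at 2.5% hematocrit and 0.3% starting parasitemia, compounds were tested; SYBR Green I in detergent lysis buffer stained parasite DNA overnight.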

CP260 = test system: CP260
Method in brief: as §1

CP262 = test system: CP262
Method in brief: as §1

CP265 = test system: CP265
Method in brief: as §1

CP266 = test system: CP266
Method in brief: as §1

CP268 = test system: CP268
Method in brief: as §1

CP269 = test system: CP269
Method in brief: as §1

CP286 = test system: CP286
Method in brief: as §1

CP291 = test system: CP291
Method in brief: as §1

CP297 = test system: CP297
Method in brief: as §1

CP305 = test system: CP305
Method in brief: as §1

CP315 = test system: CP315
Method in brief: as §1

CP325 = test system: CP325
Method in brief: as §1

CP329 = test system: CP329
Method in brief: as §1

CP335 = test system: CP335
Method in brief: as §1

DFO2036 = test system: DFO2036
Method in brief: as §1

DIV14 = test system: DIV14
Method in brief: as §1

DIV17 = test system: DIV17
Method in brief: as §1

DIV30 = test system: DIV30
Method in brief: as §1

Dd2 = test system: Dd2
Method in brief: as §1

ECU = test system: ECU
Method in brief: as §1

FAB9 = test system: FAB9
Method in brief: as §1

HB3 = test system: HB3
Method in brief: as §1

ICS = test system: ICS
Method in brief: as §1

JCK = test system: JCK
Method in brief: as §1

N140 = test system: N140
Method in brief: as §1

P93_24 = test system: P93_24
Method in brief: as §1

P94_40 = test system: P94_40
Method in brief: as §1

PAD = test system: PAD
Method in brief: as §1

PC15 = test system: PC15
Method in brief: as §1

PC26 = test system: PC26
Method in brief: as §1

PC49 = test system: PC49
Method in brief: as §1

SC27B = test system: SC27B
Method in brief: as §1

TAB109 = test system: TAB109
Method in brief: as §1

TAB113 = test system: TAB113
Method in brief: as §1

TAB165 = test system: TAB165
Method in brief: as §1

W2 = test system: W2
Method in brief: as §1

Measured: Potency

CN(C)[C@H]1C(=O)C(C(=O)NCN2CCCC2)=C(O)[C@]2(O)C(=O)C3=C(O)c4c(O)cccc4[C@](C)(O)[C@H]3C[C@H]12
inactive: all assays above
